High-throughput results as filed in PubChem.
Bst PK mod – Pyruvate Kinase | purified pyruvate kinase, luminescence ATP production; ribose 5-phosphate activator present at AC10 | Potency, µM | hit rate 1.2% among 51,000; in the data active = potency below about 11 µM; inconclusive = mostly about 12 µM to 25 µM;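 the screen sought inhibitors and activators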;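 note: potency is the fitted concentration of half-maximal effect; scaled between full activation by ribose 5 phosphate and full inhibition by luteolin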
HEK293 cAMP ctrl – qHTS Assay for Agonists of the Thyroid Stimulating Hormone Receptor: Activators of Intracellular cAMP Concentrations in Parental HEK 293; hit rate 2.5% among 73,000; parental HEK293 CNG cAMP sensor, membrane potential fluorescence; Potency, µM (titrated, usually from 57.1 µM), without a hit: at the top dose activation, hits mostly activators; AID 938, 2007; note: potency is the fitted concentration of half-maximal effect; % of control where 0% means no effect; nearly all actives have a fitted effect of over 55% in size
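Parental HEK 293 cells stably expressing a modified CNG channel (no TSHR) report cAMP rise as membrane depolarization. Membrane potential dye with 100 uM RO 20-1724 was loaded for 60 min at room temperature, then compound added for 30 min; fluorescence read at 590 nm.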
TSHR ag – qHTS Assay for Agonists of the Thyroid Stimulating Hormone Receptor. HEK293-CNG-TSHR cells (CNG channel as cAMP sensor), membrane potential dye, cAMP. Potency, µM (series often up to 57.1 µM), for inactives: at the highest dose activation, most hits filed as activators. hit rate 0.48% among 73,000; active = well fitted activation curve with a large enough effect in the main read-out, with a control signal flat, not every such curve was filed as active; inconclusive = small, poorly fitted or top-dose-only effect, or a change in a side signal; inactive = no such curve, though single readings can be large or run the other way; % of control where 0% means no effect;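 note: the control signal comes from parental cells without the receptor; potency is the fitted concentration of half-maximal effect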
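HEK 293 cells stably expressing TSHR and a modified CNG channel, with CNG-only parental cells as counterscreen, were preloaded 60 min at room temperature with membrane potential dye containing 100 uM RO 20-1724. Compound exposure was 30 min, and depolarization was read as fluorescence at 590 nm.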
GBA activity – Glucocerebrosidase; purified enzyme, resorufin glucoside fluorescence (screen aimed at inhibitors), 20 min; hit rate 1.1% among 48,000; Potency, µM; Lysosomal acid glucosylceramidase (Homo sapiens), P04062; AID 360, 2006; in the data active = potency below about 15 µM; inconclusive = mostly about 16 µM to 33 µM;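 note: potency is the fitted concentration of half-maximal effect; the screen sought inhibitors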
Target sequence (P04062 whole entry, looked up): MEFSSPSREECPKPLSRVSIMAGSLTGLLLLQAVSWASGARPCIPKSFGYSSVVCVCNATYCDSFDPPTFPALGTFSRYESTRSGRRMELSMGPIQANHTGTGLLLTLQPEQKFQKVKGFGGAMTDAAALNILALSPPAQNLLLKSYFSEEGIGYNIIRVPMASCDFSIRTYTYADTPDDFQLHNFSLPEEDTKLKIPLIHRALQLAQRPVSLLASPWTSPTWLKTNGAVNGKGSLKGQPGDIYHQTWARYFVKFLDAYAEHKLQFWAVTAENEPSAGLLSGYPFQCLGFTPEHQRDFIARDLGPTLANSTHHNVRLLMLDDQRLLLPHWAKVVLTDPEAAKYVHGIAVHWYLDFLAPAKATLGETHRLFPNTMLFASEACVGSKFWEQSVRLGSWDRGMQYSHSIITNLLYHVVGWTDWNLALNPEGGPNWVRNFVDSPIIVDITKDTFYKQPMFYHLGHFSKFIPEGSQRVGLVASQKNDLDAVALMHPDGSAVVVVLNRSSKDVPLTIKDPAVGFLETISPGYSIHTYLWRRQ
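Normal human glucocerebrosidase (0.2 nM final) was assayed with resorufin β-D-glucopyranoside (30 uM final) in 50mM citric acid/KH2PO4, 10mM sodium taurocholate, 0.01% tween-20, pH 5.9. Compounds were titrated; fluorescence (Ex 548, Em 600) read after 20 min at RT.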
HEK293 cAMP cnt – Confirmation Concentration-Response Assay for Agonists of the Thyroid Stimulating Hormone Receptor: Activators of Intracellular cAMP Concentrations in Parental HEK 293; activity change, negative = inhibition, % at 32.9 µM; parental HEK293 CNG biosensor, cAMP membrane potential fluorescence; 150 tested, under 10 active; AID 953, 2007; shares compounds with TSHR ag
* hit, by the source's call; i = inactive; ? = inconclusive; / = not tested or not shown; [ ] = another dose, or the depositor's remark. Hits are enriched below; roughly 4% of the tested compounds scored in any of these assays. Unless noted, calls come from the whole dose curve; as a rule, active = well fitted curve in the direction sought with a large enough effect; inconclusive = small, poorly fitted or top-dose-only effect, or another doubt; inactive = no such curve, though single readings can be large; an effect the other way counts as inactive or inconclusive.

SMILES	Bst PK mod	HEK293 cAMP ctrl	TSHR ag	GBA activity	HEK293 cAMP cnt
O=C1OC(O)C(C(Cl)Cl)=C1Cl (stereo unspecified)	/	1%	2%	/	/
O=c1oc2cc(N=Cc3ccc4c(c3)OCO4)ccc2c2ccccc12	/	1%[11.4 µM]	6%[11.4 µM]	/	/
CCCCC#CC1C=CC(OC(C)=O)C(COC(C)=O)O1 (stereo unspecified)	/	5%[11.4 µM]	-3%[11.4 µM]	/	/
CC(NC(=O)c1ccccc1)(C(=O)O)C(=O)O	/	17%[11.4 µM]	-8%[11.4 µM]	/	/
O=C(CCN1CCCCC1)c1csc2ccccc12	/	-2%[11.4 µM]	4%[11.4 µM]	/	/
O=C(c1ccccc1)[C@H](Nc1ccc2ccccc2c1)c1ccccc1	/	0%[11.4 µM]	-3%[11.4 µM]	/	/
C=CCn1c(NCc2ccc3c(c2)OCO3)nc2ccccc21	/	16%	2%	>77	13[25.6 µM]
CC(C)C(C)C	/	-15%	?	/	/
CCOC(=O)c1c(NC(=O)c2ccc(Cl)s2)sc(C)c1C	/	6%	-4%	/	/
CC(=O)N1CCCc2cc(S(=O)(=O)N(CC(C)C)CC(C)C)ccc21	>57	14%	13µM*	>77	14
COC(=O)c1cc(C(=O)OC)cc(N2C(=O)CC(Sc3nc(C)cc(C)n3)C2=O)c1 (stereo unspecified)	i	0%	25µM*	>77	-8
CC1(C)CC2CC(C)(CN2S(=O)(=O)c2ccc(N)cc2)C1 (stereo unspecified)	/	7%	25µM*	/	-5
CCC(c1nnnn1C1CCCC1)N1CCN(c2ccccc2F)CC1 (stereo unspecified)	>57	?	?	>77	/
COc1cc(/C=C\C(=O)CC(=O)/C=C\c2ccc(O)c(OC)c2)ccc1O	/	-36%	?	/	/
CCOC(=O)CCc1c(C)nc2c(c(C)nn2C(C)(C)C)c1C	/	21%	25µM*	/	13
Cc1cccc(NC(=O)CSc2nnc(-c3ccccc3)n2N)c1C	>57	-13%	3%[11.4 µM]	>77	-2[25.6 µM]
Nc1ncnc2c1nc(Sc1ccc(Cl)cc1)n2[C@@H]1O[C@H]2COP(=O)(O)O[C@@H]2[C@H]1O	/	-3%	5%	/	/
N#Cc1nc(COc2ccccc2F)oc1NCCc1ccccc1	i	?	?	i	/
CCOc1ccc(-n2c(Cc3ccccc3)nnc2SCc2c(C)noc2C)cc1	/	28%	16%	>77	/
CCOc1ccccc1/C=C(\C#N)C(N)=O	/	12%[11.4 µM]	3%[11.4 µM]	/	/
CC(=O)Nc1cccc(C(=O)N2CCN(Cc3ccccc3)CC2)c1	>57	0%	0%	>77	/
COC(=O)C1=C(C)NC(=O)NC1c1cn(-c2ccccc2)nc1-c1cccs1 (stereo unspecified)	>57	13%	25µM*	>77	5
CCCN(CCC)S(=O)(=O)c1cccc(C(=O)Nc2ccc3c(c2)OCO3)c1	>57	16µM*	?	/	/
O=C(NCCCN1CCCCCC1)[C@@H](c1ccccc1)C1CCCCC1	/	16µM*	?	/	/
CC#N	/	-9%	2%	/	/
SMILES	Bst PK mod	HEK293 cAMP ctrl	TSHR ag	GBA activity	HEK293 cAMP cnt
Cc1cc(C(=O)OCC(=O)N2CCOCC2)c2ccccc2n1	>57	0%	2%	>77	/
CCN(CC)CCCCn1c(-c2ccccc2)nc2c(NCCOC)nc(C)nc21	/	7%	8%	/	/
CCc1ccccc1NC1=NCC(=O)N1Cc1ccc(OC)cc1	>57	27%	7.9µM*	>77	-6
O=P(O)(CCP(=O)(O)c1ccccc1)c1ccccc1	/	-3%[11.4 µM]	7%[11.4 µM]	/	/
Cc1oc(-c2cccc(Cl)c2)nc1CN1CCCC(C(=O)NC(C)c2ccc3c(c2)OCCO3)C1 (stereo unspecified)	/	9%	5%	/	9[25.6 µM]
C/C(=N/Nc1nc(C)cc(=O)[nH]1)C(=O)O	/	9%[11.4 µM]	6%[11.4 µM]	/	/
Cc1ncsc1C(=O)Nc1nc2c(s1)CC(C)CC2 (stereo unspecified)	10*	3%	0%	>77	/
NC(=O)C1CCN(c2oc(-c3ccccc3F)nc2S(=O)(=O)c2ccc(Cl)cc2)CC1	11*	5%	6%	>77	/
O=C(CN(Cc1ccccc1Cl)C(=O)Cn1nnc(-c2cccs2)n1)NCC1CCCO1 (stereo unspecified)	/	12%	6.3µM*	/	9
Cc1onc(-c2ccccc2Cl)c1C(=O)Nc1ccc(-n2nncc2-c2ccco2)cc1	>57	-6%	6.3µM*	>77	-3
O=C1CC(c2ccco2)CC2=C1C(c1ccccc1)n1nc(C(F)(F)F)nc1N2 (stereo unspecified)	>57	10%	0.63µM*	/	-7
COC(=O)c1ccc(Oc2nc(NC(C)C)nc(N(C)C)n2)cc1	>57	21%	10%	>77	/
CSc1nc(NC(C)(C)C)nc(Oc2ccc(=O)[nH]n2)n1	>57	0%	25µM*	>77	-3
CCOC(=O)c1ccc(Oc2nc(SC)nc(N(C)C)n2)cc1	/	3.2µM*	?	/	/
O=C(NCCN1CCOCC1)c1cc(-c2ccc(O)cc2)on1	/	4%	-2%	/	/
Clc1ccc2c(N3CCC(CCC4CCN(c5ncnc6cc(Cl)ccc56)CC4)CC3)ncnc2c1	/	-4%[11.4 µM]	-3%[11.4 µM]	/	/
O=C(C1COc2ccccc2O1)N1CCCC1 (stereo unspecified)	/	-2%	-1%	/	-2[25.6 µM]
Cc1ccc(-c2cc(C(F)F)n3ncc(C(=O)N4CCN(c5ccccn5)CC4)c3n2)cc1	/	32µM*	?	/	/
Cc1cc(C)nc(N(C#N)CC(=O)N2CCC(C(N)=O)CC2)n1	?	1%	/	/	-13
C=CC[C@@H]1C=C[C@@H](O/N=C\[C@@H](NS(=O)(=O)c2ccc(C)cc2)[C@H](C)/C=C\CC(=O)OC)[C@@H](CO)O1	/	-1%[11.4 µM]	-3%[11.4 µM]	/	/
CCSCCOC(=O)C1=C(C)N(C)C(=O)NC1c1cc(OC)ccc1OC (stereo unspecified)	/	13%	25µM*	/	8
COC(=O)NC(CC(C)=O)c1ccc(F)cc1 (stereo unspecified)	/	-5%[11.4 µM]	11%[11.4 µM]	/	/
Cc1noc(C)c1COC(=O)c1cc(C)n(-c2ccccc2)c1C	>57	?	?	>77	/
CCCS(=O)(=O)N1CCN(C(=O)c2ccc(-c3ccccc3)cc2)CC1	/	17%[11.4 µM]	/	/	17
CC(C)Sc1nc2c(c(=O)n(C)c(=O)n2C)n1Cc1ccc(Cl)cc1	>57	7.9µM*	?	>77	/
Cn1cccc1C(=O)N1CCC[C@@]2(CCN(Cc3ccc(C#N)cc3)C2)C1	/	10%	7%	/	/
Cc1cc(C(=O)CSC(=S)SC(C)(C)C)ccc1Cl	/	2%[11.4 µM]	-3%[11.4 µM]	/	/
Nc1ccc(O)c(-c2nc3ccccc3s2)c1	/	-4%	-27%	/	/
CCOc1cc(C(=O)N(C)c2ccccc2)cc(OCC)c1OCC	/	15%	25µM*	/	9
